Source: PubChem
CYP2C9 activ – human CYP2C9 activators, primary screen, biochemical, luminescence; Cytochrome P450 2C9 (Homo sapiens), P11712; recombinant CYP2C9, luciferin-H conversion; stronger effect = higher value; factor 1 = untreated enzyme, 0 = blocked; activation factor at 5 µM; actives 1.4% (n = 96,000); AID 1024, 2008;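 active = activation factor of 2 or more for CYP2C9 at a 5 µM dose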;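 also: 0 = sulfaphenazole-blocked wells and 1 = vehicle-only wells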
CYP2C19 activ – human CYP2C19 activators, primary screen, biochemical, luminescence | recombinant CYP2C19, luciferin-H EGE luminescence; stronger effect = higher value; 0 = fully inhibited enzyme, 1 = untreated enzyme | AID 1025, 2008 | 96,000 tested, under 10 active | Cytochrome P450 2C19 (Homo sapiens), P33261 | activation factor at 5 µM;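 active = activation factor of at least 2 at 5 µM in the primary screen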;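 also: 0 = wells with 2.5 mM tranylcypromine and 1 = vehicle-only wells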
CYP2C19 inh – blockers of cytochrome P450 2C19 activity – biochemical, luminescence, ADME assay, primary screen; CYP2C19 Supersomes, luciferin-H EGE luminescence, 30 min; actives 21% (n = 96,000); AID 778, 2007; inhibition, % at 5 µM;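 active = CYP2C19 inhibition above a set limit at 5 µM in the primary screen, cut at about 50% in these data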;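 also: plate controls were negative control wells for no effect and 2.5 mM tranylcypromine positive control for full effect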
PLAP act – PLAP enzyme activators, biochemical, luminescence, HTS. actives 1.2% (n = 96,000). purified PLAP enzyme, luminescent substrate read-out; stronger effect = higher value. AID 696, 2007. activation fold at 20 µM; in the data active = activation fold above about 2
Target sequence (P05187 whole entry, looked up): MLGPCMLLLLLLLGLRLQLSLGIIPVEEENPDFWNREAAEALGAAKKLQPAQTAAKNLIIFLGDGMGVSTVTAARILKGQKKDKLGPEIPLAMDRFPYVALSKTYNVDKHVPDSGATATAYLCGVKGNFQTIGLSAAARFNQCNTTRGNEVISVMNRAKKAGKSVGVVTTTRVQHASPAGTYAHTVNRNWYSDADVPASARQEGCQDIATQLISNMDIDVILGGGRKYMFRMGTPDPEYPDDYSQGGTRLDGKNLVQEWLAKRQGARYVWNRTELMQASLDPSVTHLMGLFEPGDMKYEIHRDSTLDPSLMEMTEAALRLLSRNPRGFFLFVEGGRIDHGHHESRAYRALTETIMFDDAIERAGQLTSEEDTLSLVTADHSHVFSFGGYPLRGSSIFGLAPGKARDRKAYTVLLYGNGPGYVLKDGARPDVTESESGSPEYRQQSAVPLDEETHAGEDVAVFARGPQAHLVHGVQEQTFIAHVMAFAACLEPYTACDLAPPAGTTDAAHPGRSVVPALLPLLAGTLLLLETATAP
CYP2C9 inh – blockers of cytochrome P450 2C9 activity – biochemical, luminescence, ADME assay, primary screen. actives 20% (n = 96,000). inhibition, % at 5 µM. CYP2C9 Supersomes, luciferin-H conversion. P11712;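 active = blocking of liver enzyme CYP2C9 beyond about 50% at 5 µM, limit read from the data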
The depositor's hits bear a star; / = not tested or not shown. Shown are actives, neighbours in structure and some others; about 31% of the full set was active somewhere.

SMILES | CYP2C9 activ | CYP2C19 activ | CYP2C19 inh | PLAP act | CYP2C9 inh
COc1cc(OC)c(NC(=S)Nc2cccc(C(C)=O)c2)cc1Cl | 0.7 | 0.5 | 54.3* | 1 | 34.2
COc1ccc(OC)c(S(=O)(=O)NCCC2=CCCCC2)c1 | 0.1 | 0 | 100.3* | 1.5 | 89.3*
COc1cccc(-c2nn(C)c3sc(C(=O)NCc4ccc(C)cc4)cc23)c1 | 0.5 | 0.7 | 25.5 | 1.8 | 53.7*
Cc1ccc(OCCN2C(=O)OC(C)(C)C2(C)O)cc1 (stereo not given) | 0.9 | 0.6 | 36.7 | 1 | 10.5
COc1ccccc1CC(=O)Nc1ccc(-c2nnc(-c3ccco3)o2)cc1 | 0.8 | 0.8 | 22.8 | 1 | 22.7
Cn1c(OCc2cccnc2)nc2c1c(=O)n(Cc1ccc(Br)cc1)c(=O)n2C | 0.3 | 0.3 | 68.2* | 1.6 | 67.9*
CCOC(=O)C1=C(NC(=O)c2ccc(Br)o2)Nc2ccccc2N=C1 | 0.4 | 0.9 | 13.0 | 1.1 | 60.0*
O=C(CNS(=O)(=O)c1ccc2ccccc2c1)OCc1nnc(-c2ccccc2)o1 | 0.9 | 1 | 2.8 | 1.2 | 9.4
CCOC(=O)CC1C(=O)NC2CCCCC2N1C(=O)Nc1ccc(Cl)cc1 (stereo not given) | 0.7 | 0.7 | 30.9 | 0.9 | 31.1
CCOc1cc(/C=N/NC(=O)c2cc(C)[nH]n2)ccc1OC(=O)c1ccc([N+](=O)[O-])cc1 | 0.6 | 0.9 | 5.8 | 1.1 | 39.4
COc1ccc(-c2nnc(SCC(=O)N3CCc4ccccc4C3)o2)cc1 | 0.9 | 0.2 | 78.1* | 1.5 | 13.2
Nc1nnc(CCOc2ccccc2Cl)s1 | 1 | 0.8 | 18.4 | 0.9 | 2.4
COc1cc(OC)c(OC)cc1/C=N/NC(=O)c1cc(-c2cccn2C)n[nH]1 | 0.8 | 0.9 | 11.2 | 1.6 | 24.4
CCOC(=O)c1ccc(NS(=O)(=O)c2cc(-c3nnnn3C(C)C)ccc2OC)cc1 | 0.1 | 0.1 | 90.5* | 1.6 | 91.3*
COc1ccc2c(c1)NC(=O)CC(c1ccccc1)=N2 | 0.5 | 0.3 | 74.7* | 1 | 49.1
C=CCN(CC=C)S(=O)(=O)c1ccc(NC(=S)NC(=O)c2ccco2)cc1 | 1.1 | 0.8 | 18.4 | 0.8 | -9.1
CCOc1cc(C)nc(NCCc2ccc(OC)c(OC)c2)n1 | 0.8 | 0.3 | 65.6* | 1.2 | 21.4
Cc1ccc2c(c1)[nH]c1c(N3CCN(Cc4ccc5c(c4)OCO5)CC3)ncnc12 | 0.1 | 0.2 | 81.8* | 1.8 | 92.9*
COc1ccc(-c2ccc(-c3nnc(-c4cc(OC)ccc4OC)o3)cc2)cc1 | 0.9 | 0.6 | 38.4 | 1.4 | 5.1
Cc1ccc2c(c1)c1c(n2CC2COC(C)(C)O2)C(=O)CCC1 (stereo not given) | 0.3 | 0.2 | 75.8* | 1.3 | 73.2*
COc1ccc(OC)c(S(=O)(=O)N2CCC(C(=O)Nc3ccc(C)c(C)c3)CC2)c1 | 2.5* | 0.7 | 29.2 | 1.6 | -145.3
COc1ccccc1CNC(=O)CC(C)C | 1.2 | 0.9 | 7.3 | 1.3 | -17.2
O=C(CSc1nc2c([nH]c3ccccc32)c(=O)n1-c1ccc(F)cc1)NCc1ccco1 | 0.9 | 1 | 3.4 | 1.1 | 14.8
O=C(CC(C(=O)O)N1CCOCC1)Nc1ccc(Cl)cc1 (stereo not given) | 1.3 | 1.1 | -11.7 | 1 | -27.8
C/C(Cl)=C\CNC(C)c1ccccc1 (stereo not given) | 0.9 | 0.5 | 54.6* | 0.9 | 5.5
SMILES | CYP2C9 activ | CYP2C19 activ | CYP2C19 inh | PLAP act | CYP2C9 inh
COc1cc(C(=O)Oc2cccc(C)c2)cc(OC)c1OC | 0.7 | 0.9 | 9.6 | 1.2 | 26.3
Cc1ccc(Nc2nc(-c3sc(NC(=O)c4ccc([N+](=O)[O-])cc4)nc3C)cs2)cc1 | 0.7 | 0.6 | 35.8 | 0.9 | 26.5
CC(C)Oc1ccc(C(=O)NC2(C(F)(F)F)N=C3SCCN3C2=O)cc1 (stereo not given) | 0.9 | 1.2 | -16.8 | 1.1 | 14.1
Cc1cccc(-c2noc(CN(C(=O)c3ccc(Br)o3)C(C)C)n2)c1 | 0.4 | 0.5 | 45.5 | 1.1 | 56.1*
Cc1[nH]n(-c2ccccc2)c(=O)c1/C=N/n1c(C)nc2ccccc2c1=O | 0.8 | 1.1 | -11.6 | 1.2 | 18.3
CCC1S/C(=C(\C#N)C(=O)NCc2ccco2)N(c2ccc(Br)cc2)C1=O (stereo not given) | 0.5 | 0.6 | 42.6 | 1.4 | 51.3*
CCOCCCNC(=O)c1ccc(CS(=O)(=O)Cc2ccc(C)cc2)o1 | 0.8 | 0.9 | 11.4 | 1.2 | 17.8
CCCC(=O)Nc1ccc(Cl)c(NC(=O)CC)c1 | 1 | 1 | -3.3 | 0.9 | 3.9
